# Test results reported in PubChem BioAssay (Tox21).
# Inconclusive results are not listed. A call without a number means that no potency is given here. The source holds several records for some structures; these can differ, active in one and inactive in another. Active and inactive are the calls of the source. Unless noted, calls come from the whole dose curve; as a rule, active = well fitted curve in the direction sought with a large enough effect in the repeat runs; inconclusive = weak or mixed curves; inactive = no such curve, though single readings can be large; an effect the other way counts as inactive or inconclusive.
# Tests used:
# [1] = A CellTox Green Cytotoxicity Assay to monitor cytotoxicity in HEK293 cells - 32 hour (AID 1224881); note: nearly all actives have a fitted effect of over 40% in size
# Procedure, shortened: (§1)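 Each value comes from one timepoint of a single continuous run in which HEK293 cells with CellTox Green were exposed to compound for up to 40 h at 37 C, dye fluorescence rising with cell death.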
# [2] = A CellTox Green Cytotoxicity Assay to monitor cytotoxicity in HepG2 cells - 0 hour (AID 1224882); note: nearly all actives have a fitted effect of over 35% in size
# Procedure, shortened: (§2)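 Continuous culture of HepG2 cells with a membrane-impermeant DNA dye; rising fluorescence marks dead cells. Compound exposure lasted up to 40 h at 37 C, with reads every 8 h from 0 h.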
# [3] = A CellTox Green Cytotoxicity Assay to monitor cytotoxicity in HepG2 cells - 32 hour (AID 1224883); note: nearly all actives have a fitted effect of over 50% in size
# Procedure, shortened: as §2
# [4] = A CellTox Green Cytotoxicity Assay to monitor cytotoxicity in HEK293 cells - 8 hour (AID 1224884); note: nearly all actives have a fitted effect of over 35% in size
# Procedure, shortened: as §1
# [5] = qHTS RealTime-Glo MT Cell Viability Assay in HepG2 cells - 16 hour (AID 1224885); note: nearly all actives have a fitted effect of over 50% in size
# Procedure, shortened: (§3)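 Luminescence read-out: viable HepG2 cells reduce a prosubstrate to a NanoLuc substrate, giving a signal proportional to live cell number. Reads taken at 0, 8, 16, 24, 32 and 40 h of compound exposure at 37 C.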
# [6] = qHTS RealTime-Glo MT Cell Viability Assay in HEK293 cells - 24 hour (AID 1224886); note: nearly all actives have a fitted effect of over 50% in size; note: potency is the fitted concentration of half-maximal effect
# Procedure, shortened: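 Nonlytic real-time viability readout: viable cells convert prosubstrate to NanoLuc substrate, giving luminescence proportional to live cell number. HEK293, 600 cells/well, compound added after 5 h, continuous culture at 37 C.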
# [7] = qHTS RealTime-Glo MT Cell Viability Assay in HEK293 cells - 8 hour (AID 1224887); note: nearly all actives have a fitted effect of over 50% in size; note: potency is the fitted concentration of half-maximal effect
# Procedure, shortened: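 qHTS format; HEK293 cells with NanoLuc/prosubstrate reagent, 37 C/5% CO2 for 5 h pre-dosing; compounds 23 nL in DMSO; luminescence at each time point reflects viable cells.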
# [8] = A CellTox Green Cytotoxicity Assay to monitor cytotoxicity in HEK293 cells - 16 hour (AID 1224888); note: nearly all actives have a fitted effect of over 35% in size
# Procedure, shortened: as §1
# [9] = qHTS RealTime-Glo MT Cell Viability Assay in HepG2 cells - 0 hour (AID 1224889); note: nearly all actives have a fitted effect of over 50% in size
# Procedure, shortened: as §3
# [10] = A CellTox Green Cytotoxicity Assay to monitor cytotoxicity in HepG2 cells - 8 hour (AID 1224890); note: nearly all actives have a fitted effect of over 45% in size
# Procedure, shortened: as §2
# [11] = qHTS assay to identify small molecule antagonists of the estrogen receptor alpha (ER-alpha) signaling pathway using the BG1 cell line in the presence of 0.1 nM 17-beta-estradiol - cell viability counter screen (AID 1259241); note: nearly all actives have a fitted effect of over 40% in size
# Procedure, shortened: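 The cell line endogenously expresses full-length ER-alpha and carries four EREs driving luciferase. Cells are cultured 5 days hormone-free, treated 22 hr with compounds and 0.1 nM estradiol, then viability is read by fluorescence.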
# [12] = qHTS assay to identify small molecule antagonists of the androgen receptor (AR) signaling pathway using the MDA cell line in the presence of 0.5 nM R1881 - cell viability counter screen (AID 1259242); note: nearly all actives have a fitted effect of over 45% in size
# Procedure, shortened: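 Fluorescence from CellTiter-Fluor, which reports protease activity of live cells, was read 30 min after reagent addition to MDA-kb2 cells that had been incubated 16 hr with compound and 0.5 nM R1881.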
# [13] = biological target: Estrogen receptor (Homo sapiens) (UniProt P03372); test: qHTS assay to identify small molecule antagonists of the estrogen receptor alpha (ER-alpha) signaling pathway using the BG1 cell line in the presence of 0.1 nM 17-beta-estradiol (AID 1259244); note: nearly all actives have a fitted effect of over 50% in size
# Estrogen receptor (Homo sapiens), sequence (P03372 whole entry, looked up): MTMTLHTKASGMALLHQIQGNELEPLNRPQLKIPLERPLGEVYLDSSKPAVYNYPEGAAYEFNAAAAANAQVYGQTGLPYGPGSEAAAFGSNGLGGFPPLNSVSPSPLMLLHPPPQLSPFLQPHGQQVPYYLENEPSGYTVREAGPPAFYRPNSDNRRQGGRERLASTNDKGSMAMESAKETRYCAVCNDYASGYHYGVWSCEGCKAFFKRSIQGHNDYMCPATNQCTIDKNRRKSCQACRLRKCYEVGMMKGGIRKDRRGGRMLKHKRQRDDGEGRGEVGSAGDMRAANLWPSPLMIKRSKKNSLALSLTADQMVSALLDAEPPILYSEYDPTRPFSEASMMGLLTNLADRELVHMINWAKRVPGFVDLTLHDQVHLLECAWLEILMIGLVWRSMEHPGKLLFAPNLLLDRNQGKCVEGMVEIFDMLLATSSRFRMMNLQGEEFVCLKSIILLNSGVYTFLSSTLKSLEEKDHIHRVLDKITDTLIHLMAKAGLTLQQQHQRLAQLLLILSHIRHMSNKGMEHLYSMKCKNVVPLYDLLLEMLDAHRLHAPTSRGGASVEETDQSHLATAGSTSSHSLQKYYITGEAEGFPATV
# Procedure, shortened: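 Quantitative high-throughput screen in VM7Luc4E2 cells: compound plus 0.1 nM E2 (final), 22 h, 37C, 5% CO2; ONE-Glo added, 30 min room temperature, luminescence measured.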
# [14] = qHTS assay to identify small molecule HDAC inhibitors (AID 1259364); note: top concentration of the series differs between compounds; nearly all actives have a fitted effect of over 45% in size
# Procedure, shortened: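 Endogenous HDAC class I/II activity was measured in wild-type HCT-116 cells by HDAC-Glo luminescence after 2 h compound treatment.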
# [15] = qHTS assay to identify small molecule HDAC inhibitors - cell viability counter screen (AID 1259365)
# Procedure, shortened: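 Viability readout: CellTiter-Glo luminescence. Wild-type HCT-116 cells, 2hr compound treatment following overnight attachment at 37 C.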
# [16] = qHTS assay to identify small molecule agonists of the sonic hedgehog signaling (Shh) pathway - cell viability counter screen (AID 1259366); note: nearly all actives have a fitted effect of over 50% in size; note: potency is the fitted concentration of half-maximal effect
# Procedure, shortened: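 Viability measured fluorometrically (CellTiter-Fluor, 1hr, 37C) in 3T3 Gli1-Luc reporter cells after 23hr compound exposure within a 24hr incubation at 37C/5% CO2.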
# [17] = qHTS assay to identify small molecule antagonists of the sonic hedgehog signaling (Shh) pathway - cell viability counter screen (AID 1259367); note: nearly all actives have a fitted effect of over 55% in size; note: potency is the fitted concentration of half-maximal effect
# Procedure, shortened: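 Using CellTiter-Fluor, viability of Gli1-Luc reporter 3T3 cells is read by fluorescence in the wells used for the Shh luciferase assay. Treatment lasts 23 hr with conditioned medium, then reagent 1 hr at 37C.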
# [18] = qHTS assay to identify small molecule agonists of the sonic hedgehog signaling (Shh) pathway (AID 1259368; calls by dose curve;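 note: NIH/3T3-derived 3T3Gli1-Luc cells carrying a stable Gli1-driven firefly luciferase reporter; series mostly up to about 92 µM; nearly all actives have a fitted effect of over 15% in size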)
# Procedure, shortened: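 Luminescent signal was taken as a measure of Gli1-controlled luciferase expression in stably transfected NIH/3T3-derived cells that had been treated for 24 hr with compounds delivered in DMSO.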
# [19] = qHTS assay to identify small molecule phospholipidosis (PLD) inducers (AID 1259344; active = well fitted curve in the direction sought with a large enough effect; an effect the other way counts as inactive or inconclusive)
# Procedure, shortened: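 Fluorescent phospholipid staining (LipidTOX Red) measured by automated microscopy in fixed HepG2 cells after 24 h treatment; nuclei counterstained with Hoechst 33342; amiodarone as reference inducer.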
# [20] = biological target: Androgen receptor (Homo sapiens) (UniProt P10275); test: qHTS assay to identify small molecule antagonists of the androgen receptor (AR) signaling pathway using the MDA cell line in the presence of 0.5 nM R1881 (AID 1259243); note: nearly all actives have a fitted effect of over 50% in size
# Androgen receptor (Homo sapiens), sequence (P10275 whole entry, looked up): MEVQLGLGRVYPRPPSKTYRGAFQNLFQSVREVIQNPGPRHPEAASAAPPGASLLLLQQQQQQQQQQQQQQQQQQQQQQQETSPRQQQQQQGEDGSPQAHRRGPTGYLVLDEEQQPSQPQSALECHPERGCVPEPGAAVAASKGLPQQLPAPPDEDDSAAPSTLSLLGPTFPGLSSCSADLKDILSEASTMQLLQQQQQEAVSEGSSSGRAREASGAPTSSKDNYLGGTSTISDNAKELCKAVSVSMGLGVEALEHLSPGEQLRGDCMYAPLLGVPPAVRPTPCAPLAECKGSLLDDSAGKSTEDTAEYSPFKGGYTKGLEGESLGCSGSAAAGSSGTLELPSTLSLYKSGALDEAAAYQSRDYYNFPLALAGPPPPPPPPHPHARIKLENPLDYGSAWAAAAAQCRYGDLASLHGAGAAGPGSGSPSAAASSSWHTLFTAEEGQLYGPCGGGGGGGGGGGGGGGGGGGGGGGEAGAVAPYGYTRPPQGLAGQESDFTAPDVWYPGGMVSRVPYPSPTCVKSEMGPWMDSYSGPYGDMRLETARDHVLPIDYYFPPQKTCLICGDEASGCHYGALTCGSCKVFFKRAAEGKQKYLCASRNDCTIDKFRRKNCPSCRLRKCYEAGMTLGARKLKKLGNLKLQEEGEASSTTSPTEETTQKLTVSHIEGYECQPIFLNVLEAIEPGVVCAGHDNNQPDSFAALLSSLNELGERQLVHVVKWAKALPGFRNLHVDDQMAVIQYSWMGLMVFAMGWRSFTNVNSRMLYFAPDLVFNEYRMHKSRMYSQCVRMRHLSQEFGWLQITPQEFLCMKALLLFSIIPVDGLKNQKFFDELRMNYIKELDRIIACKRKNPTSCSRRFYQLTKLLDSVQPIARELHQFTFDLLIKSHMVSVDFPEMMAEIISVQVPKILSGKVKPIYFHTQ
# Procedure, shortened: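 Inhibition of R1881 (0.5 nM final) induced reporter signal was measured in human MDA-kb2 cells; note the MMTV promoter also responds to GR. Exposure lasted 16 hr at 37C.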
smiles,measurement,setting,value
O=[N+]([O-])c1cccc(C(F)(F)F)c1,Potency,[1],inactive
same,Potency,[2],inactive
same,Potency,[3],inactive
same,Potency,[4],inactive
same,Potency,[5],inactive
same,Potency,[6],inactive
same,Potency,[7],inactive
same,Potency,[8],inactive
same,Potency,[9],inactive
same,Potency,[10],inactive
same,Potency,[11],inactive
same,Potency,[12],inactive
same,Potency,[13],inactive
same,Potency,[14],inactive
same,Potency,[15],inactive
same,Potency,[16],inactive
same,Potency,[17],inactive
same,Potency,[18],inactive
C=C(CC)C(=O)c1ccc(OCC(=O)O)c(Cl)c1Cl,Potency,[1],inactive
same,Potency,[2],inactive
same,Potency,[3],inactive
same,Potency,[4],inactive
same,Potency,[5],inactive
same,Potency,[6],inactive
same,Potency,[7],inactive
same,Potency,[8],inactive
same,Potency,[9],inactive
same,Potency,[10],inactive
same,Potency,[11],inactive
same,Potency,[12],inactive
same,Potency,[13],inactive
same,Potency,[19],inactive
same,Potency,[14],inactive
same,Potency,[15],inactive
same,Potency,[16],60.7 µM (active) and inactive
same,Potency,[17],60.7 µM (active) and inactive
same,Potency,[18],inactive
O=C(O)Cc1ccccc1Nc1c(Cl)cccc1Cl,Potency,[1],inactive
same,Potency,[2],inactive
same,Potency,[3],inactive
same,Potency,[4],inactive
same,Potency,[5],inactive
same,Potency,[6],inactive
same,Potency,[7],inactive
same,Potency,[8],inactive
same,Potency,[9],inactive
same,Potency,[10],inactive
same,Potency,[11],inactive
same,Potency,[12],inactive
same,Potency,[20],inactive
same,Potency,[13],inactive
same,Potency,[19],inactive
same,Potency,[14],inactive
same,Potency,[15],inactive
same,Potency,[16],inactive
same,Potency,[17],inactive
same,Potency,[18],inactive
CCCCCC/C=C\CCCCCCCC(=O)O,Potency,[1],inactive
same,Potency,[2],inactive
same,Potency,[3],inactive
same,Potency,[4],inactive
same,Potency,[5],inactive
same,Potency,[6],inactive
same,Potency,[7],inactive
same,Potency,[8],inactive
same,Potency,[9],inactive
same,Potency,[10],inactive
same,Potency,[11],inactive
same,Potency,[12],inactive
same,Potency,[13],inactive
same,Potency,[14],inactive
same,Potency,[15],inactive
same,Potency,[16],inactive
same,Potency,[17],inactive
CCN1C(=O)c2ccccc2C1Nc1ccc(OCCN2CCCCC2)cc1 (centres undefined),Potency,[1],inactive
same,Potency,[2],inactive
same,Potency,[3],inactive
same,Potency,[4],inactive
same,Potency,[5],inactive
same,Potency,[6],4.77 µM (active)
same,Potency,[7],3.79 µM (active)
same,Potency,[8],inactive
same,Potency,[9],inactive
same,Potency,[10],inactive
same,Potency,[11],inactive
same,Potency,[12],inactive
same,Potency,[20],inactive
same,Potency,[13],inactive
same,PLD induction,[19],0.829% [at 7.66 µM] (inactive)
same,Potency,[14],inactive
same,Potency,[15],inactive
same,Potency,[16],inactive
same,Potency,[17],inactive
same,Potency,[18],inactive
Cc1cccc(C(=O)O)c1O,Potency,[1],inactive
same,Potency,[2],inactive
same,Potency,[3],inactive
same,Potency,[4],inactive
same,Potency,[5],inactive
same,Potency,[6],inactive
same,Potency,[7],inactive
same,Potency,[8],inactive
same,Potency,[9],inactive
same,Potency,[10],inactive
same,Potency,[11],inactive
same,Potency,[12],inactive
same,Potency,[13],inactive
same,Potency,[19],inactive
same,Potency,[14],inactive
same,Potency,[15],inactive
same,Potency,[16],inactive
same,Potency,[17],inactive
same,Potency,[18],inactive
c1ccsc1,Potency,[1],inactive
same,Potency,[2],inactive
same,Potency,[3],inactive
same,Potency,[4],inactive
same,Potency,[5],inactive
same,Potency,[6],inactive
same,Potency,[7],inactive
same,Potency,[8],inactive
same,Potency,[9],inactive
same,Potency,[10],inactive
same,Potency,[11],inactive
same,Potency,[12],inactive
same,Potency,[20],inactive
same,Potency,[13],inactive
same,Potency,[14],inactive
same,Potency,[15],inactive
same,Potency,[16],inactive
same,Potency,[17],inactive
same,Potency,[18],inactive
O=C(O)Cc1ccc2c(c1)C(=O)c1ccccc1CO2,Potency,[1],inactive
same,Potency,[2],inactive
same,Potency,[3],inactive
same,Potency,[4],inactive
same,Potency,[5],inactive
same,Potency,[6],inactive
same,Potency,[7],inactive
same,Potency,[8],inactive
same,Potency,[9],inactive
same,Potency,[10],inactive
same,Potency,[11],inactive
same,Potency,[12],inactive
same,Potency,[13],inactive
same,Potency,[14],inactive
same,Potency,[15],inactive
same,Potency,[16],inactive
same,Potency,[17],inactive
same,Potency,[18],inactive
CC(CO)Oc1ccccc1 (centres undefined),Potency,[1],inactive
same,Potency,[2],inactive
same,Potency,[3],inactive
same,Potency,[4],inactive
same,Potency,[5],inactive
same,Potency,[6],inactive
same,Potency,[7],inactive
same,Potency,[8],inactive
same,Potency,[9],inactive
same,Potency,[10],inactive
same,Potency,[11],inactive
same,Potency,[12],inactive
same,Potency,[20],inactive
same,Potency,[13],inactive
same,Potency,[14],inactive
same,Potency,[15],inactive
same,Potency,[16],inactive
same,Potency,[17],inactive
same,Potency,[18],inactive
CC(C)CCOC(=O)/C=C/c1ccccc1,Potency,[1],inactive
same,Potency,[2],inactive
same,Potency,[3],inactive
same,Potency,[4],inactive
same,Potency,[5],inactive
same,Potency,[6],inactive
same,Potency,[7],inactive
same,Potency,[8],inactive
same,Potency,[9],inactive
same,Potency,[10],inactive
same,Potency,[11],inactive
same,Potency,[12],inactive
same,Potency,[13],inactive
same,Potency,[15],inactive
same,Potency,[16],inactive
same,Potency,[17],inactive
same,Potency,[18],inactive
CCc1cccc(CC)c1NC(=O)CN(CC(=O)O)CC(=O)O,Potency,[1],inactive
same,Potency,[2],inactive
same,Potency,[3],inactive
same,Potency,[4],inactive
same,Potency,[5],inactive
same,Potency,[6],inactive
same,Potency,[7],inactive
same,Potency,[8],inactive
same,Potency,[9],inactive
same,Potency,[10],inactive
same,Potency,[11],inactive
same,Potency,[12],inactive
same,Potency,[13],inactive
same,Potency,[19],inactive
same,Potency,[14],inactive
same,Potency,[15],inactive
same,Potency,[16],inactive
same,Potency,[17],inactive
same,Potency,[18],inactive
CCCCCCCCCCOC(=O)c1ccccc1C(=O)OCCCCCCCC,Potency,[1],inactive
same,Potency,[2],inactive
same,Potency,[3],inactive
same,Potency,[4],inactive
same,Potency,[5],inactive
same,Potency,[6],inactive
same,Potency,[7],inactive
same,Potency,[8],inactive
same,Potency,[9],inactive
same,Potency,[10],inactive
same,Potency,[11],inactive
same,Potency,[12],inactive
same,Potency,[20],inactive
same,Potency,[13],inactive
same,Potency,[14],inactive
same,Potency,[16],inactive
same,Potency,[18],inactive
CC1(C)CC(O)CC(C)(C)N1,Potency,[1],inactive
same,Potency,[2],inactive
same,Potency,[3],inactive
same,Potency,[4],inactive
same,Potency,[5],inactive
same,Potency,[6],inactive
same,Potency,[7],inactive
same,Potency,[8],inactive
same,Potency,[9],inactive
same,Potency,[10],inactive
same,Potency,[11],inactive
same,Potency,[12],inactive
same,Potency,[13],inactive
same,Potency,[14],inactive
same,Potency,[15],inactive
same,Potency,[16],inactive
same,Potency,[17],inactive
